# ROS inducer = cancer cell ROS induction. 46,000 compounds, 2% hits. AID 624156. ROS induction (% of piperlongumine), % at 10 µM. U2OS ROS induction, H2DCF-DA fluorescence; in the data active means ROS induction above about 79%, passing the limit was not always enough;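 further: 0% = DMSO vehicle median and 100% = reference compound median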
# NOMO-1 viab = STK33 inhibitor candidate reducing NOMO-1 cell viability; AID 2330; NOMO-1 AML viability, CellTiter-Glo luminescence, 72 h; inhibition, % (concentration not given with the values); 37,000 compounds, 7.5% hits; in the data active means inhibition above about 80%
# The depositor's hits bear a star; . = no result given. This is one part of a sample in which hits are shown more often than they occur.
SMILES,ROS inducer,NOMO-1 viab
Cc1cccc(NC(c2ccccc2)c2ccc3ccc(C)nc3c2O)n1 (stereo not drawn),.,102.1*
O=C1CC(c2ccccc2Cl)Cc2c1cnn2-c1nc2ccccc2s1 (stereo not drawn),18.7,.
C[C@@H]1CN([C@H](C)CO)C(=O)c2cccc(NC(=O)Nc3ccc(C(F)(F)F)cc3)c2O[C@H]1CN(C)Cc1ccc(Oc2ccccc2)cc1,6.8,71.3
Cn1c(C2COc3ccccc3O2)n[nH]c1=S (stereo not drawn),0.9,.
NC(=O)/C(=C/c1ccc2c(c1)OCO2)NC(=O)c1ccc(Br)cc1,2.8,.
Cc1cc(C(=O)Nc2cccc3c2O[C@H](CN(C)C(=O)NC(C)C)[C@@H](C)CN([C@@H](C)CO)C3=O)n(C)n1,-9.1,-21.6
Cc1nc2cc(NC(=O)NCc3ccco3)ccc2n1C,100.2*,-2.9
CCc1c(C)sc(NC(=O)c2cc(-c3cccnc3)nc3ccc(Cl)cc23)c1C(=O)N1CCOCC1,.,36.9
COc1ccc(NC(=O)Nc2cccc3c2O[C@H](CN(C)Cc2ccc4c(c2)OCO4)[C@H](C)CN([C@@H](C)CO)C3=O)cc1,13.2,5.6
CCc1ccc(NC(=O)C2CCC(=O)N(c3ccc(OC)cc3)C2c2ccc(OC)cc2)cc1 (stereo not drawn),-20.2,.
COc1ccc(CN(C)C[C@@H]2Oc3c(NC(=O)Nc4ccc(C(F)(F)F)cc4)cccc3C(=O)N([C@@H](C)CO)C[C@H]2C)cc1,41.3,115.5*
COc1ccc(S(=O)(=O)N(C)CC(=O)Nc2ccc(I)cc2)cc1C,3.8,3.4
COc1ccc(S(=O)(=O)N(C)C[C@@H]2Oc3c(NC(=O)Nc4ccc5c(c4)OCO5)cccc3C(=O)N([C@H](C)CO)C[C@@H]2C)cc1,18.1,18.1
CNC(=O)COc1ccc(Nc2nnc(-c3ccc(OC)cc3)c3ccccc23)cc1,.,14.0
CSc1ccc(S(=O)(=O)NCc2ccccn2)cc1,-6.6,13.4
C[C@H]1CN([C@@H](C)CO)C(=O)Cc2cc(NS(C)(=O)=O)ccc2O[C@H]1CN(C)Cc1ccc(Cl)c(Cl)c1,2.1,45.3
CC1(C)CC[C@]2(C(=O)O)CC[C@]3(C)C(=CCC4[C@@]5(C)CC[C@H](O[C@@H]6O[C@H](CO)[C@@H](O)[C@H](O)[C@H]6O)[C@@](C)(CO)C5CC[C@]43C)[C@@H]2C1 (stereo partly drawn),-9.4,.
COc1cc2ccc(=O)oc2c(OC(C)=O)c1OC(C)=O,16.3,.
N#CCCCN1C(=O)C(O)(CC(=O)c2ccc(Br)s2)c2ccccc21 (stereo not drawn),-10.5,46.6
O=S(=O)(N[C@@H]1CCCN(Cc2ccc(OCCO)cc2)C1)c1cccc2cccnc12,8.5,.
COc1cc(/C=N/NC(=O)CCCCCC(=O)O)c([N+](=O)[O-])cc1OC,-4.7,.
O/N=C(\Cn1cncn1)c1ccc(Cl)cc1Cl,7.6,19.6
C[C@@H]1CN([C@H](C)CO)C(=O)c2cc(NS(C)(=O)=O)ccc2O[C@H]1CN(C)Cc1ccc(C(F)(F)F)cc1,-1.2,16.7
C[C@@H]1CN([C@H](C)CO)C(=O)c2cc(NC(=O)Nc3ccc(C(F)(F)F)cc3)ccc2O[C@@H]1CN(C)C(=O)Nc1ccc2c(c1)OCO2,-1.2,95.3*
O=C(NO)c1cccc(C(=O)N/N=C/c2cc(F)ccc2O)c1,-10.2,.
SMILES,ROS inducer,NOMO-1 viab
C[C@@H]1CCCCO[C@H](CN(C)Cc2ccc3c(c2)OCO3)[C@@H](C)CN([C@H](C)CO)C(=O)c2cc(NC(=O)Nc3ccc(C(F)(F)F)cc3)ccc2O1,20.1,84.4*
COc1ccc(CN(C)C[C@@H]2Oc3c(NS(=O)(=O)c4ccccc4)cccc3C(=O)N([C@@H](C)CO)C[C@@H]2C)cc1,-6.5,2.1
N#CC(=C1SCCCCS1)S(=O)(=O)c1ccc(Cl)cc1,4.2,29.5
OC(CNCc1ccccc1)Cn1c2ccc(Cl)cc2c2cc(Cl)ccc21 (stereo not drawn),4.0,.
O=C(Nc1ccccc1)c1cc([N+](=O)[O-])ccc1Cl,1.2,117.8*
COc1c(O[C@@H]2O[C@H](CO)[C@@H](O)[C@H](O)[C@H]2O)cc2c(c1OC)-c1ccc(SC)c(=O)cc1C(NC(C)=O)CC2 (stereo partly drawn),0.7,-6.7
CCOc1ccc(C(Nc2cccnc2)c2cc(Cl)c3cccnc3c2O)cc1 (stereo not drawn),.,115.0*

# High-throughput results as filed in PubChem BioAssay.
